Source: the supplement of paper PMC11732987, “Enantioselective OTUD7B fragment discovery through chemoproteomics screening and high-throughput optimisation” (Communications Chemistry, 2025)

Columns and labels:
Test in all cases: log2 ratio of Biotin-Ahx-Ub-VS probe labelling (fragment/DMSO); higher = less target engagement (more negative = stronger competition), active = hit call of the paper (q ≤ 0.05, log2 ratio ≤ -1)
Conditions in all cases: compound concentration: 200 uM; treatment time: 3 h
USP34 = USP34 (UniProt Q70CQ2)
How it was run: (§1)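 Each value is an average log2 ratio of fragment to vehicle, tested by unpaired t-test. The underlying Spectronaut label-free quantities were global-median-normalised, and only proteins with ≥2 unique peptides were included. Triplicate HEK293T lysate samples (495 µg) were exposed to fragment at 200 µM or vehicle for 3 h, then to Biotin-Ahx-Ub-VS at 0.5 µM final for 1 h, before NeutrAvidin enrichment of labelled DUBs, LysC and trypsin digestion, and diaPASEF LC-MS/MS.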

USP36 = molecular target: T1, USP36 (UniProt Q9P275)
T1 sequence (whole entry): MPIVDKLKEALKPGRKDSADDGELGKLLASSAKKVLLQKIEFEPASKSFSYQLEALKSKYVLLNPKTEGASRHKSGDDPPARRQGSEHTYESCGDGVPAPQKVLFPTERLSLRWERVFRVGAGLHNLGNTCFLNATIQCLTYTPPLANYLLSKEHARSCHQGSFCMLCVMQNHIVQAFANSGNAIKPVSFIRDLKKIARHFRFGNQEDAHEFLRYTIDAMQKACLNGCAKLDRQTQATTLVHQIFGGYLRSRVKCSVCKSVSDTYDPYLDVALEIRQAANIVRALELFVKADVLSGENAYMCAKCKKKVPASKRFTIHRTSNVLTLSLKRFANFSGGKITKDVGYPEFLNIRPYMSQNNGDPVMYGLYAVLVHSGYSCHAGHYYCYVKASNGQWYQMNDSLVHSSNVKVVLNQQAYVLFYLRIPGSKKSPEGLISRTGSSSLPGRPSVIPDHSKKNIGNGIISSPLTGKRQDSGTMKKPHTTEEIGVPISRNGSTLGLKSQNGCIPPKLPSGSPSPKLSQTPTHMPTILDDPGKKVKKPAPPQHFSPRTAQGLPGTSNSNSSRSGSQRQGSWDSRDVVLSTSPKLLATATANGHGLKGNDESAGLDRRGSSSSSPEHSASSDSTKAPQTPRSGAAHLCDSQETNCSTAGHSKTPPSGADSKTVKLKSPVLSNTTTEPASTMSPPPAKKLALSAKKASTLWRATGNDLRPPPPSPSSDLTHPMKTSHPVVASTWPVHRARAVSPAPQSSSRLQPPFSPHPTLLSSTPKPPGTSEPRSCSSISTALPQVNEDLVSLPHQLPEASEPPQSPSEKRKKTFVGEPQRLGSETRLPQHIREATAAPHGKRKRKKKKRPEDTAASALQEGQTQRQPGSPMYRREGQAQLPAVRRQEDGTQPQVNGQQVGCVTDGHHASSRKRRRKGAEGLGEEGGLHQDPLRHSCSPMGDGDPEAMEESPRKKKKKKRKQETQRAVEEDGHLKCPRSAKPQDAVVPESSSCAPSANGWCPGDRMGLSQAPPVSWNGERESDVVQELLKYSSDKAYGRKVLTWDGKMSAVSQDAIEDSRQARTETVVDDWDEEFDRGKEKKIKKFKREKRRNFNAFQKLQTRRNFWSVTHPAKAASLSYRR
How it was run: as §1

USP38 = molecular target: T2, USP38 (UniProt Q8NB14)
T2 sequence (whole entry): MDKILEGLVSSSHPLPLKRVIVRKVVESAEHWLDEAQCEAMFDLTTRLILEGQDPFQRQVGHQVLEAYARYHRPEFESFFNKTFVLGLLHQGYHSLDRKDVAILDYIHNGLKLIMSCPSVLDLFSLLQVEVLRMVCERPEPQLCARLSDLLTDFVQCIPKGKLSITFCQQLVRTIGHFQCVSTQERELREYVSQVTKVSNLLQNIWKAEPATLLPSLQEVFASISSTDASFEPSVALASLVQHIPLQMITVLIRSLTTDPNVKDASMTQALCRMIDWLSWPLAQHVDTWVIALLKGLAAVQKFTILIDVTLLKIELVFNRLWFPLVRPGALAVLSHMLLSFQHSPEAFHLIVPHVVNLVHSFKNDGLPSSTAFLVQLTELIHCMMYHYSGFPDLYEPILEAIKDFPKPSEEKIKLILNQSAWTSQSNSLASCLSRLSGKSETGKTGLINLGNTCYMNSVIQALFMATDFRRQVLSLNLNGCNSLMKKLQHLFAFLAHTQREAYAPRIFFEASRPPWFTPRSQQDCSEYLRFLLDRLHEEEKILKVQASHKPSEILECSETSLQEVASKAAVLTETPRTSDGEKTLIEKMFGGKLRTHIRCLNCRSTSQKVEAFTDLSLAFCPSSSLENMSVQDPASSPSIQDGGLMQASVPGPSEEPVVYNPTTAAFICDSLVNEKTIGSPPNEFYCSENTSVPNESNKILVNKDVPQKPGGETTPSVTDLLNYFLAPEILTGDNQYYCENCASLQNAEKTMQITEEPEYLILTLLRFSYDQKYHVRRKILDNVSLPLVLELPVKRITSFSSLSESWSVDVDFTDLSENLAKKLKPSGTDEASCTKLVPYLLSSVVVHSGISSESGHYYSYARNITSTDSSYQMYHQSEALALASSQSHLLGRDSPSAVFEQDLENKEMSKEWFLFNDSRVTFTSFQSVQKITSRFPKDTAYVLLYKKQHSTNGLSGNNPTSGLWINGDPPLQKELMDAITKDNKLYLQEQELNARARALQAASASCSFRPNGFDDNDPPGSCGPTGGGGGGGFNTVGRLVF
How it was run: as §1

USP39 = molecular target: T3, USP39 (UniProt Q53GS9)
T3 sequence (whole entry): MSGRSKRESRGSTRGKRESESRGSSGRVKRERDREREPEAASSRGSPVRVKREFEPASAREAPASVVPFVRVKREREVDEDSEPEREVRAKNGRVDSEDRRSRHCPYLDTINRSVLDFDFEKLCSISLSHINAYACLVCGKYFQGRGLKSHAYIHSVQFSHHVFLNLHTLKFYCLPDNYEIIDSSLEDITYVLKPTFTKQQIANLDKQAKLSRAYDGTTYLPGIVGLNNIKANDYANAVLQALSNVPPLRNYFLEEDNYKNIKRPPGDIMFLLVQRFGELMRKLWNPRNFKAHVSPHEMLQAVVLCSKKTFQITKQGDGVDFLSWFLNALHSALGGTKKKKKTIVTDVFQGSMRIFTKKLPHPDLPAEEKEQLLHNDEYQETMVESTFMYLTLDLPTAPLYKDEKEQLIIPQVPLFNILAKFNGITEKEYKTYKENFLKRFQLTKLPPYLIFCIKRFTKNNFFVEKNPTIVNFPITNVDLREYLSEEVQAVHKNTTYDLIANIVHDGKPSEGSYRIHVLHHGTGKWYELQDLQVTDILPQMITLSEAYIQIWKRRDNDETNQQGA
How it was run: as §1

USP4 = molecular target: T4, USP4 (UniProt Q13107)
T4 sequence (whole entry): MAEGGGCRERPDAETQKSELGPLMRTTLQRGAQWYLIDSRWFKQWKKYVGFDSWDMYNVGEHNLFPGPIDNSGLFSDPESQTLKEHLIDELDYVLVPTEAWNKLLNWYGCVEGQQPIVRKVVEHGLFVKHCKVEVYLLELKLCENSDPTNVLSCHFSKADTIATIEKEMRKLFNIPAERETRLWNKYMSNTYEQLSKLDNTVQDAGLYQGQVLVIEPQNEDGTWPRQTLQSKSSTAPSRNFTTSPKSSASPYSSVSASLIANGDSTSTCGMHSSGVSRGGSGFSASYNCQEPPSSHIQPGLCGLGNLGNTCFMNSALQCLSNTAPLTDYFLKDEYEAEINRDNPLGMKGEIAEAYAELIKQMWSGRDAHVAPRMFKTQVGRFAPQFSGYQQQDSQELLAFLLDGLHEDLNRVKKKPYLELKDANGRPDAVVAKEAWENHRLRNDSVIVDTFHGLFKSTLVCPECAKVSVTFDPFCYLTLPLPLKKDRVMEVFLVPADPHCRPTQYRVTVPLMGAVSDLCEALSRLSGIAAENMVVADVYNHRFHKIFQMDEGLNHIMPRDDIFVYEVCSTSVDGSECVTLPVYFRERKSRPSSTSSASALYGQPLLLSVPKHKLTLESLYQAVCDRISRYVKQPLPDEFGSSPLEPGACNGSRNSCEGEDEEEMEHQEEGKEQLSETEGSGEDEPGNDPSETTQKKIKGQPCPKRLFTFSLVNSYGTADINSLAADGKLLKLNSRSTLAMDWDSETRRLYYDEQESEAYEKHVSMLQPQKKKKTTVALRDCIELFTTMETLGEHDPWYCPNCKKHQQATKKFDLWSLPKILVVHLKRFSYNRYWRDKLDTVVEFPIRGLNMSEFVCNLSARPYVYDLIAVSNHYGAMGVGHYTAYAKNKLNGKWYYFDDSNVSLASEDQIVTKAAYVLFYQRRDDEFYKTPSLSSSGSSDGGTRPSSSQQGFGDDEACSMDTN
How it was run: as §1

Measured: log2 ratio of Biotin-Ahx-Ub-VS probe labelling

USP34, sequence (Q70CQ2 whole entry, the tested form may be a part): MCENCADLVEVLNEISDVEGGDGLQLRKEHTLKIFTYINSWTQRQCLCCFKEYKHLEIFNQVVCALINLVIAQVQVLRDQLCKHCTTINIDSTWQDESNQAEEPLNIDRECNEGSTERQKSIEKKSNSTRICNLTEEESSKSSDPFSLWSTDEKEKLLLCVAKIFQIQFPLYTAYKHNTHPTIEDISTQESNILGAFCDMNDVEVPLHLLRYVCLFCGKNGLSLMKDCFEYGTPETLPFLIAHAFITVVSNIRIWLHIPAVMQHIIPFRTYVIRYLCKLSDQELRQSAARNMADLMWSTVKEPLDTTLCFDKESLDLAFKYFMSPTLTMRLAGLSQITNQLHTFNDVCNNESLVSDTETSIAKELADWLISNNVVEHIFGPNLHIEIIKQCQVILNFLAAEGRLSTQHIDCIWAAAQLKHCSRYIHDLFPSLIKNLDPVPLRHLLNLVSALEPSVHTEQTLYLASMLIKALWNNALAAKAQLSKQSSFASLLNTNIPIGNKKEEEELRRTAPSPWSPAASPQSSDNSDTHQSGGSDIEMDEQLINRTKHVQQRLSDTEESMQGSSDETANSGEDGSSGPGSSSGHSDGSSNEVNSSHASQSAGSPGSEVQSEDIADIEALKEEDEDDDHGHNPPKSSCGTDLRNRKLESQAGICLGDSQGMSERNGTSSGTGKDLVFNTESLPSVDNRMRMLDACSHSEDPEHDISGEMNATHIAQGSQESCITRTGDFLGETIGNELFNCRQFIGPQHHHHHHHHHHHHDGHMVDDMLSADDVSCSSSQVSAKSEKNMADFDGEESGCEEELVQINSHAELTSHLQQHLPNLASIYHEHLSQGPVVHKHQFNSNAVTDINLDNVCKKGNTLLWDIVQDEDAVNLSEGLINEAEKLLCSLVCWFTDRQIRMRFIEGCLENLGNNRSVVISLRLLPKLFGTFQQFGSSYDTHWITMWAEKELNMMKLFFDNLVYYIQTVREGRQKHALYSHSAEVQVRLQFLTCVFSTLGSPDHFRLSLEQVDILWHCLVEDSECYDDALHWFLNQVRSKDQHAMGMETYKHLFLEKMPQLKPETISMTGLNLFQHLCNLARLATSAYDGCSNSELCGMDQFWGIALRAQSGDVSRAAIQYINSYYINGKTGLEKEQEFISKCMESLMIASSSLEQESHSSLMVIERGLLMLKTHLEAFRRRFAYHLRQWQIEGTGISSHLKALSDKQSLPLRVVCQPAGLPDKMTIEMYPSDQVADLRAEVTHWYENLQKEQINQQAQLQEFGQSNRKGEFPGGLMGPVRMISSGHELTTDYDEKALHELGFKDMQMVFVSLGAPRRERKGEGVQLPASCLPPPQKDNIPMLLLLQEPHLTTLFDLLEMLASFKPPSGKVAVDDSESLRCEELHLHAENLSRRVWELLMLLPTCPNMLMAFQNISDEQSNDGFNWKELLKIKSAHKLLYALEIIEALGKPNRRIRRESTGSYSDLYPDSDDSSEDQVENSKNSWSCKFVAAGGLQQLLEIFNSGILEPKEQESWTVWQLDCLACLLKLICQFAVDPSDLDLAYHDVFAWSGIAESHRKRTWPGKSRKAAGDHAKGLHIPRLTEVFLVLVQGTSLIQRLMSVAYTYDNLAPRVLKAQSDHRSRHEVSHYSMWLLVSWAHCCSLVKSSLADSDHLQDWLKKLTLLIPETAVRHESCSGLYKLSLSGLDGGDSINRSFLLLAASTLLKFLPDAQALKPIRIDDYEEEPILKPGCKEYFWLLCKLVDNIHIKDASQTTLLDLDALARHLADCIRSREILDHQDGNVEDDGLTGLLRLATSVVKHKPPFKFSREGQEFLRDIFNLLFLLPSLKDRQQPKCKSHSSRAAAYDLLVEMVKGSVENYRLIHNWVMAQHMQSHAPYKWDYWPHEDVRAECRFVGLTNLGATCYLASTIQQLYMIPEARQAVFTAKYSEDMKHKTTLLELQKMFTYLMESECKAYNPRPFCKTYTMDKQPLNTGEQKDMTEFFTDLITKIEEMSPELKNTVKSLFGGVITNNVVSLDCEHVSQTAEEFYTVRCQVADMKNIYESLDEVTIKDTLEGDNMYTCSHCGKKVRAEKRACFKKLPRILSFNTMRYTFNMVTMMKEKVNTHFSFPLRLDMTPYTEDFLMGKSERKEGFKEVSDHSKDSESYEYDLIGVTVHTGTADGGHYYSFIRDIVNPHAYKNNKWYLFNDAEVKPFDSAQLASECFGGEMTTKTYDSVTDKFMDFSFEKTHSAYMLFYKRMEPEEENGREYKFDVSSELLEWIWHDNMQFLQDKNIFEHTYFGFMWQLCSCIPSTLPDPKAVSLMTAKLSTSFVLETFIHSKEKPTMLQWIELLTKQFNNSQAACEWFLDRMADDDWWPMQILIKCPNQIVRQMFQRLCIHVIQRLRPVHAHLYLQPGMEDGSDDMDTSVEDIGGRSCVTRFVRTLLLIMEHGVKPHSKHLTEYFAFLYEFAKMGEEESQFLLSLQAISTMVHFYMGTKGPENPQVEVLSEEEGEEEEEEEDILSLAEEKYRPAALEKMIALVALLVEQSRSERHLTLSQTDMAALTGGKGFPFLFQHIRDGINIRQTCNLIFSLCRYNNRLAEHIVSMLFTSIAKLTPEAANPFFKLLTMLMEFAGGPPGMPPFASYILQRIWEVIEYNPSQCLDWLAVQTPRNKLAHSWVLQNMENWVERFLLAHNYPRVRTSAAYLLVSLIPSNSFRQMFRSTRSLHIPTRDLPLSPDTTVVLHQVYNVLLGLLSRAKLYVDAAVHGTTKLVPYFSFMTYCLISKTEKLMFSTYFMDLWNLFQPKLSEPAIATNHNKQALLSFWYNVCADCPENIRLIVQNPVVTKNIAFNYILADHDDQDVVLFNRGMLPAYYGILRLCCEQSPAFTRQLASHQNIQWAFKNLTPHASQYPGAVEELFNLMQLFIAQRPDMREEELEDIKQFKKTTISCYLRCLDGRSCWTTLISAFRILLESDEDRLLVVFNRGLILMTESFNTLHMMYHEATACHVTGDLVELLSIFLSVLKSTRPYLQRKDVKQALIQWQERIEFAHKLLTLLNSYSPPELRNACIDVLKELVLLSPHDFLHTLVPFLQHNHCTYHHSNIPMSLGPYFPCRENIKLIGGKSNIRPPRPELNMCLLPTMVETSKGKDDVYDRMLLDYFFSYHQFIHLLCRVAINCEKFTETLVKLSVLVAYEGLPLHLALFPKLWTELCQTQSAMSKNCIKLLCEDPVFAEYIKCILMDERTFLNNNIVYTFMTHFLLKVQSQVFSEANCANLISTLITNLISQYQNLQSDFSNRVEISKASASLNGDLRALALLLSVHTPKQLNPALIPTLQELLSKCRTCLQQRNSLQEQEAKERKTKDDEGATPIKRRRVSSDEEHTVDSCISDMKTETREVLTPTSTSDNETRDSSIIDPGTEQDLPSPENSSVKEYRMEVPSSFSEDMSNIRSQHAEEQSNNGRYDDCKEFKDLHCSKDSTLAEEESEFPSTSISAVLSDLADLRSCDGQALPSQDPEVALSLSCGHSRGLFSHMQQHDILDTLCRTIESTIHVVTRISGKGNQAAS

Cc1ccccc1CN(C)C(=O)CCl
inactive: USP34 -0.547 | USP36 -0.347 | USP38 -0.741 | USP39 -0.049 | USP4 -0.831
